From PubChem BioAssay (Tox21)
Values joined by “and” are separate entries in the source; they are usually repeats but may differ in a detail not shown here. Identical values can stand only once. Inconclusive results are not listed. Where a structure was tested more than once in an assay, its records may differ in their call. Active and inactive are the calls of the source. Unless noted, the call rests on the fitted dose curve.

How the values were obtained:
[1] = Nuclear factor erythroid 2-related factor 2/antioxidant responsive element (Nrf2/ARE) small molecule agonists: qHTS cell viability counter screen in human keratinocytes (AID 1919968; active means well fitted curve in the direction sought with a large enough effect in the repeat runs; an effect the other way counts as inactive or inconclusive; further: nearly all actives have a fitted effect of over 55% in size; further: potency means the concentration at half of the fitted maximal effect)
Outline: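 Viability counter-screen: KeratinoSens reporter cells, DMSO-delivered compounds, 23 h at 37 C, CellTiter-Fluor fluorescence.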

[2] = Nuclear factor erythroid 2-related factor 2/antioxidant responsive element (Nrf2/ARE) small molecule agonists: luciferase reporter gene qHTS assay in human keratinocytes (AID 1919969); further: nearly all actives have a fitted effect of over 35% in size; further: potency means the concentration at half of the fitted maximal effect
[3] = target: Gonadotropin-releasing hormone receptor (Homo sapiens) (UniProt P30968); assay: Human gonadotropin-releasing hormone receptor (GnRHR) small molecule agonists, calcium flux assay in GnRHR-HEK293 cells (AID 1920063); further: nearly all actives have a fitted effect of over 35% in size
Sequence of Gonadotropin-releasing hormone receptor (Homo sapiens) (P30968 whole entry, looked up): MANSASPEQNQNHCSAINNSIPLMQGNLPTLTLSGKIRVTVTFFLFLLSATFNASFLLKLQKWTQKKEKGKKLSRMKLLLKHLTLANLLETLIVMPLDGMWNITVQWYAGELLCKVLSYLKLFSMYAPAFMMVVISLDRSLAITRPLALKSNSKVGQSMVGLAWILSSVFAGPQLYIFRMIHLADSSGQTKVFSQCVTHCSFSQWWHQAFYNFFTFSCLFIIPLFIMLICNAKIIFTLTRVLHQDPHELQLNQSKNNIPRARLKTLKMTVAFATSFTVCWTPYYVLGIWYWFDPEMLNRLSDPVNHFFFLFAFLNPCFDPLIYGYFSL
Outline: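 Tox21-format agonist screen using human GnRHR-expressing HEK293 cells and a fluorescent calcium dye; kinetic 3-min fluorescence reading after compound addition, 15-point concentration series run in triplicate.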

[4] = target: KiSS-1 receptor (Homo sapiens) (UniProt Q969F8); assay: Human kisspeptin (KISS1R) small molecule agonists, calcium flux assay in KISS1R-HEK293 cells (AID 1920064; active means well fitted curve in the direction sought with a large enough effect in the repeat runs; an effect the other way counts as inactive or inconclusive)
Sequence of KiSS-1 receptor (Homo sapiens) (Q969F8 whole entry, looked up): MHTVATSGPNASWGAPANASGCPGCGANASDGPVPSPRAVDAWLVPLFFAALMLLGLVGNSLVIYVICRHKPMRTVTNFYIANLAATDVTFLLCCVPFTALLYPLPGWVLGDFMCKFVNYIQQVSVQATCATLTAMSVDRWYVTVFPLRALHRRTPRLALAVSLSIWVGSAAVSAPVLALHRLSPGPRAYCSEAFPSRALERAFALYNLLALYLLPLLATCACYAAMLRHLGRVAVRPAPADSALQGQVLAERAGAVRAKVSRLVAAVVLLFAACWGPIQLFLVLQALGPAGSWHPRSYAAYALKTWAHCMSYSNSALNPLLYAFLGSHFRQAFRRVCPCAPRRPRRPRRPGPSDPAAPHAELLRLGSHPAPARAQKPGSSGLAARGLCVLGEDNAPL
Outline: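 Intracellular calcium mobilization in KISS1R-HEK293 cells was recorded by fluorescence (Ex/Em 480/540) for 3 min following compound addition to cells pre-loaded 1 h with calcium dye.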

[5] = G protein-coupled receptor (GPCR) small molecule agonists, calcium flux assay: HEK293 wild type cell line counter screen (AID 1920065)
Outline: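 In this agonist-mode screen, ATP is the positive control and DMSO the vehicle. Cells grow 18 h before a 1 h dye incubation at 37 C; signal is taken at Ex/Em 480/540 over 3 min.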

[6] = p53 small molecule agonists, cell-based qHTS assay with human liver microsomes (AID 1963577)
Outline: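 p53RE-bla reporter cells were pre-incubated 5 h at 37 C, then treated with compounds plus human liver microsomes (0.5 mg/mL final) and NADPH (0.5 mg/mL final) for 16 h at 37 C. Beta-lactamase activity was read by LiveBLAzer fluorescence after 2 h at room temperature.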

[7] = p53 small molecule agonists, cell-based qHTS assay with rat liver microsomes (AID 1963578)
Outline: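 p53RE-bla cells were exposed to compounds together with rat liver microsomes (0.5 mg/mL final) and NADPH (0.5 mg/mL final) for 16 h at 37 C, then read by LiveBLAzer beta-lactamase fluorescence after 2 h at room temperature.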

[8] = p53 small molecule agonists, cell-based qHTS assay with human liver microsomes: qHTS cell viability counter screen (AID 1963579); further: nearly all actives have a fitted effect of over 45% in size
Outline: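 p53RE-bla cells (4,000/well) were pre-incubated 5 h at 37 C, then given compounds in DMSO plus human liver microsomes (0.5 mg/mL final) and NADPH (0.5 mg/mL final) for 16 h at 37 C. Viability was read by CellTiter-Glo luminescence.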

[9] = p53 small molecule agonists, cell-based qHTS assay with rat liver microsomes: qHTS cell viability counter screen (AID 1963580); further: nearly all actives have a fitted effect of over 45% in size; further: potency means the concentration at half of the fitted maximal effect
Outline: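 Intracellular ATP, by CellTiter-Glo luminescence, defines viability. HCT-116 p53RE-bla cells, 4,000 per well, were compound-treated in the presence of rat liver microsomes and NADPH for 16 h at 37 C.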

[10] = p53 small molecule agonists, cell-based qHTS assay: qHTS cell viability counter screen (AID 1963581); further: nearly all actives have a fitted effect of over 45% in size
Outline: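 Compounds are pinned onto HCT-116 p53RE-bla cells and left 16 h at 37 C. Following the reporter FRET read, ATP is quantified by CellTiter-Glo luminescence after 30 min at room temperature.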

[11] = p53 small molecule agonists, cell-based qHTS assay (AID 1963582; active means well fitted activation curve with a large enough effect in the signal ratio in the repeat runs, not every such curve was filed as active; the % refers to the signal ratio)
Outline: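 Agonist activity was scored from beta-lactamase FRET fluorescence in p53RE-bla cells treated 16 h at 37 C with compounds in DMSO, substrate incubation being 2 h at room temperature.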

[12] = target: 5-hydroxytryptamine receptor 2A (Homo sapiens) (UniProt P28223); assay: 5-hydroxytryptamine receptor 2A (HTR2A) small molecule antagonists, cell-based qHTS assay (AID 1963586); further: nearly all actives have a fitted effect of over 45% in size; further: potency means the concentration at half of the fitted maximal effect
Sequence of 5-hydroxytryptamine receptor 2A (Homo sapiens) (P28223 whole entry, looked up): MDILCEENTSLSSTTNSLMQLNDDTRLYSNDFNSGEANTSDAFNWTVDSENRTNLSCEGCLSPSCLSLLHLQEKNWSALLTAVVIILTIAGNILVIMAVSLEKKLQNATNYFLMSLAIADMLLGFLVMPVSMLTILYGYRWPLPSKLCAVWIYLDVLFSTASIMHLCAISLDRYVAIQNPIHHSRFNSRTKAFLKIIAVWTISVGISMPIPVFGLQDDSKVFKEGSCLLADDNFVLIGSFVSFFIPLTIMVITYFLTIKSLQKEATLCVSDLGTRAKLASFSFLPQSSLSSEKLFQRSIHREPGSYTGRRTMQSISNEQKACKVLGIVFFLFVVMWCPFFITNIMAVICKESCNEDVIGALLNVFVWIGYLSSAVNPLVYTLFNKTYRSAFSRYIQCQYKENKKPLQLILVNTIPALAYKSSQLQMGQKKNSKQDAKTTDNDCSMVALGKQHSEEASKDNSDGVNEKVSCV
Outline: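 Antagonist-mode intracellular calcium assay: DOI (4 nM) added after 5 min compound pre-incubation at room temperature to dye-loaded HTR2A-CHO cells. Fluorescence followed for 3 min, sampled every second.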

[13] = target: 5-hydroxytryptamine receptor 2A (Homo sapiens) (UniProt P28223); assay: 5-hydroxytryptamine receptor 2A (HTR2A) small molecule agonists, cell-based qHTS assay (AID 1963587); further: nearly all actives have a fitted effect of over 30% in size
Outline: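 Kinetic calcium-flux fluorescence (2 min, 1 sec intervals) after compound addition in agonist mode. HTR2A-CHO cells were cultured 18 h, then dye-loaded 1 h at 37 C.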

[14] = target: Muscarinic acetylcholine receptor M1 (Homo sapiens) (UniProt P11229); assay: Cholinergic receptor muscarinic 1 (CHRM1) small molecule antagonists, cell-based qHTS assay (AID 1963588); further: nearly all actives have a fitted effect of over 40% in size; further: potency means the concentration at half of the fitted maximal effect
Sequence of Muscarinic acetylcholine receptor M1 (Homo sapiens) (P11229 whole entry, looked up): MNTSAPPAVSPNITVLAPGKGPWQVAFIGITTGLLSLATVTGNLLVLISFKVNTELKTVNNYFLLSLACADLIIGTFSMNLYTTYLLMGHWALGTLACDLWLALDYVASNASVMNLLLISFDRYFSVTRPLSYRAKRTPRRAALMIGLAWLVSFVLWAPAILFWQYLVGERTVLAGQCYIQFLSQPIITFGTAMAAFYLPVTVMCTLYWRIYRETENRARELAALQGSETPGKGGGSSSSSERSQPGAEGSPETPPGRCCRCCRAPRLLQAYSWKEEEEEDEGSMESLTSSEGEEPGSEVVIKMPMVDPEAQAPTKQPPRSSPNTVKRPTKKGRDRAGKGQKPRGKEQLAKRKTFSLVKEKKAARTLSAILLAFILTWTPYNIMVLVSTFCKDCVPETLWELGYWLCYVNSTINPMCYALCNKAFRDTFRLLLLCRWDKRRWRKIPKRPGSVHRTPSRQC
Outline: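 CHRM1-CHO calcium-flux assay, antagonist mode. Cells were seeded 18 h, dye-loaded 1 h at 37 C and given compound for 5 min at RT, then acetylcholine was added at 50nM. FDSS fluorescence was read 3 min; 15 concentrations, three runs.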

[15] = target: Muscarinic acetylcholine receptor M1 (Homo sapiens) (UniProt P11229); assay: Cholinergic receptor muscarinic 1 (CHRM1) small molecule agonists, cell-based qHTS assay (AID 1963589); further: nearly all actives have a fitted effect of over 35% in size
Outline: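 Stable CHRM1-CHO cells (human receptor) were incubated 18 h, dye-loaded for 1 h at 37 C and exposed to test compounds for agonist activity, with calcium-dependent fluorescence followed kinetically.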

[16] = cAMP Responsive Elements (CRE) small molecule agonists, cell-based qHTS assay (AID 1963590)
Outline: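 FRET-based beta-lactamase readout (LiveBLAzer B/G, 2 h RT) quantified CRE activation in HEK 293T CRE-bla cells after 3 h treatment with DMSO-dissolved compounds.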

[17] = cAMP Responsive Elements (CRE) small molecule antagonists, cell-based qHTS assay (AID 1963591; active means well fitted inhibition curve with a large enough effect in the signal ratio in the repeat runs, not every such curve was filed as active; the % refers to the signal ratio)
Outline: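 qHTS in CRE-bla HEK 293T cells: compound in DMSO, then 0.25 uM NKH477 (final), 3 h at 37 °C/5% CO2; beta-lactamase FRET read-out after 2 h substrate incubation.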

[18] = target: Beta-2 adrenergic receptor (Homo sapiens) (UniProt P07550); assay: Adrenergic beta2 receptor (ADRB2) small molecule antagonists, cell-based qHTS assay (AID 1963592); further: nearly all actives have a fitted effect of over 50% in size; further: potency means the concentration at half of the fitted maximal effect
Sequence of Beta-2 adrenergic receptor (Homo sapiens) (P07550 whole entry, looked up): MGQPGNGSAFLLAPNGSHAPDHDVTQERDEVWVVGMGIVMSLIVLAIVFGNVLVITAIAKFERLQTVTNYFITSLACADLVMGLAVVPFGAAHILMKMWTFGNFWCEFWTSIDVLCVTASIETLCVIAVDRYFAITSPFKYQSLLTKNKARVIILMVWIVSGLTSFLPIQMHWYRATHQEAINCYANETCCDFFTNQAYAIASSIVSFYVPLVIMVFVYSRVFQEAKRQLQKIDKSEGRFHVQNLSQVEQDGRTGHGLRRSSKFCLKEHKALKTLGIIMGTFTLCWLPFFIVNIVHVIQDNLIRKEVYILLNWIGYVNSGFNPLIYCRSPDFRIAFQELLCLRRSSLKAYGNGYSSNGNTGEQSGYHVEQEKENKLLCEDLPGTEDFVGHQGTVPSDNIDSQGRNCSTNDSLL
Outline: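 Cells (CHO, stable ADRB2 overexpression) incubated 18-20hr at 37C; compounds added from DMSO; agonist mix (1nM isoproterenol, 100uM IBMX, 25uM Ro-20-1724) added; 0.5hr RT; d2-cAMP and anti-cAMP-cryptate added; 1hr RT; 665/615 nm read.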

[19] = target: D(2) dopamine receptor (Homo sapiens) (UniProt P14416); assay: Dopamine D2 receptor (DRD2) small molecule agonists, cell-based qHTS assay (AID 1963594); further: nearly all actives have a fitted effect of over 35% in size
Sequence of D(2) dopamine receptor (Homo sapiens) (P14416 whole entry, looked up): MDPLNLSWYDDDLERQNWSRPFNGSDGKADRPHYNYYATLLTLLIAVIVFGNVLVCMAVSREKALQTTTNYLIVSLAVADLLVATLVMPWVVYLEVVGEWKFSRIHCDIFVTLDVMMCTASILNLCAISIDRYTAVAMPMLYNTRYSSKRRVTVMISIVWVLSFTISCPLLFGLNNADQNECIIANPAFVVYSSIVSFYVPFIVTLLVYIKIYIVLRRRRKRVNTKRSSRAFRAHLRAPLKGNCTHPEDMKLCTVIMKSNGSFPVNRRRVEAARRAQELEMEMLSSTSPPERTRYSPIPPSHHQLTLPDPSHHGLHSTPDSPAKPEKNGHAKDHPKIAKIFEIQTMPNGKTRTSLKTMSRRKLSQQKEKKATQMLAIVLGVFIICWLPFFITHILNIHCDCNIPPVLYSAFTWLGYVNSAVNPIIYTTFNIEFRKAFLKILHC
Outline: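 cAMP accumulation in DRD2-HEK293 cells measured by HTRF after 1 h detection; compounds added 10 min before NKH477 (200nM […]) forskolin-analogue stimulation, 30 min at room temperature, with Ro20-1724 present at 0.1 mM final.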

[20] = target: D(2) dopamine receptor (Homo sapiens) (UniProt P14416); assay: Dopamine D2 receptor (DRD2) small molecule antagonists, cell-based qHTS assay (AID 1963595; active means well fitted inhibition curve with a large enough effect in the signal ratio in the repeat runs, with a control signal flat; the % refers to the signal ratio)
Outline: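 Antagonist mode in DRD2-HEK293 cells: after compound addition with 0.1 mM Ro20-1724, cells received quinpirole (12 nM) and NKH477 (200 nM) for 30 min at room temperature; HTRF cAMP read after 1 h detection.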

Measured: Potency

COc1ccc([C@@H]2CC(=O)c3c(O)cc(O[C@@H]4O[C@H](CO[C@@H]5O[C@@H](C)[C@H](O)[C@@H](O)[C@H]5O)[C@@H](O)[C@H](O)[C@H]4O)cc3O2)cc1OC
inactive: [1] | [2] | [3] | [4] | [5] | [6] | [7] | [8] | [9] | [10] | [11] | [12] | [13] | [14] | [15] | [16] | [17] | [18] | [19] | [20]

COCC(=O)O
inactive: [1] | [2] | [3] | [4] | [5] | [6] | [7] | [8] | [9] | [10] | [11] | [12] | [13] | [15] | [16] | [17] | [18] | [19] | [20]
8.63 µM (active) and inactive: [14]

CCC(Cc1c(I)cc(I)c(N)c1I)C(=O)O (stereo unspecified)
inactive: [1] | [2] | [3] | [4] | [5] | [6] | [7] | [8] | [9] | [10] | [11] | [13] | [14] | [15] | [16] | [17] | [18] | [19]
inactive and 3.65 µM (active): [12]

CCCCCCCCCCCCc1ccccc1
inactive: [1] | [3] | [4] | [5] | [6] | [7] | [8] | [9] | [10] | [11] | [12] | [13] | [14] | [15] | [16] | [17] | [18] | [19] | [20]
61.2 µM (active) and inactive: [2]

C=C(C)C(=O)OCC(C)C
inactive: [1] | [2] | [3] | [4] | [5] | [6] | [7] | [8] | [9] | [10] | [11] | [12] | [13] | [14] | [15] | [16] | [17] | [18] | [19] | [20]

OCCOCCN1CCN(C(c2ccccc2)c2ccc(Cl)cc2)CC1 (stereo unspecified)
active: [12] 1.47 µM and 1.63 µM | [14] 7.38 µM
inactive: [1] | [2] | [3] | [4] | [5] | [6] | [7] | [8] | [9] | [10] | [11] | [13] | [15] | [16] | [17] | [19] | [20]
inactive and 26.6 µM (active): [18]

O=C=Nc1ccc(Cc2ccc(N=C=O)cc2)cc1
inactive: [1] | [2] | [3] | [4] | [5] | [6] | [7] | [8] | [9] | [10] | [11] | [12] | [13] | [14] | [15] | [16] | [17] | [18] | [19] | [20]

CCN1CCCC1=O
inactive: [1] | [2] | [3] | [4] | [5] | [6] | [7] | [8] | [9] | [10] | [11] | [12] | [13] | [14] | [15] | [16] | [17] | [18] | [20]

O=C(O)CC(O)C(=O)O (stereo unspecified)
inactive: [1] | [2] | [3] | [4] | [5] | [6] | [7] | [8] | [9] | [10] | [11] | [12] | [13] | [14] | [15] | [16] | [17] | [18] | [19] | [20]

Brc1nc2ccccc2s1
inactive: [1] | [2] | [3] | [4] | [5] | [6] | [7] | [8] | [9] | [10] | [11] | [12] | [13] | [14] | [15] | [16] | [17] | [18] | [20]

Cc1ncc(CO)c(CO)c1O
inactive: [1] | [2] | [3] | [4] | [5] | [6] | [7] | [8] | [9] | [10] | [11] | [12] | [13] | [14] | [15] | [16] | [17] | [18] | [20]

O=Cc1ccc(CO)o1
inactive: [1] | [2] | [3] | [4] | [5] | [6] | [7] | [8] | [9] | [10] | [11] | [12] | [13] | [14] | [15] | [16] | [17] | [18] | [19] | [20]

C=C(C)C(=O)O[C@H]1C[C@@H]2CC[C@@]1(C)C2(C)C
1.21 µM (active) and inactive: [1]
7.21 µM (active) and inactive: [9]
963 nM (active) and inactive: [2]
inactive: [3] | [4] | [5] | [6] | [7] | [8] | [10] | [11] | [12] | [13] | [14] | [15] | [16] | [17] | [18] | [19] | [20]
